Test results taken from PubChem BioAssay AID1224853 (National Center for Advancing Translational Sciences (NCATS), 2016).
Inconclusive results are not listed. Activity calls are given as the source filed them. Calls follow the shape of the dose curve; as a rule, active = well fitted inhibition curve with a large enough effect; inconclusive = small, poorly fitted or top-dose-only effect; inactive = no such curve, though single readings can be large or run the other way.

experiment: Confirmation assay for measurement of the activity of small molecule inhibitors on Zika virus induced Caspase-3 activity in human astrocytoma cells; conditions: SNB-19 ZIKV-induced caspase-3/7, luminescence, 6 h; series mostly up to 46.1 µM; activity change, negative = inhibition: at the top concentration
Outline: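 Percent inhibition of Zika-triggered caspase-3 activation is derived from luminescence, scaled between uninfected cells and infected cells. Astrocytoma SNB-19 cells receive compound one hour ahead of a 6 h infection at 2 FFU/cell.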

Potency, active:
Clc1ccccc1-c1nc(-c2ccncc2)no1 7.74 µM, COc1cc2nc(N3CCN(C(=O)C4CCCO4)CC3)nc(N)c2cc1OC (centres undefined) 17.3 µM, O=C1C[C@@H](c2ccc(O)cc2)Oc2cc(O)cc(O)c21 15.5 µM, O=C(O)CCC(=O)c1ccc(-c2ccccc2)cc1 24.5 µM, COc1ccc(-c2cc(=O)c3c(O)cc(O)cc3o2)cc1O 13.8 µM, O=C(Nc1ccc(OC(F)(F)F)cc1)c1sccc1NCc1ccnc2ccccc12 6.9 µM, Cc1ccc(O)c(N=Nc2ccccc2)n1 5.48 µM, Nc1ccc2c(c1)CN1C(=O)c3ccccc3C1=N2 3.37 µM, C/C(=N\O)c1ccc(OCC(=O)N2CCCCC2)cc1 8.69 µM, COc1cccc(-c2ccc(NC(=O)C3=C(C(=O)O)CCC3)c(F)c2)c1 3.46 µM, CC(C)(C)COc1ccc(-n2cc(C(=O)O)cn2)cc1C#N 25.1 µM, O=C(OCc1ccccc1)c1ccc(O)cc1 19.5 µM, CN1CC(=O)N/C1=N/C(=O)Nc1cccc(Cl)c1 6.9 µM, c1ccc2[nH]c(-c3cscn3)nc2c1 12.3 µM, O=S(=O)(O)c1ccc2nc(-c3ccccc3)[nH]c2c1 1.73 µM, NC(=O)c1cccc2[nH]c(-c3ccc([C@H]4CCCN4)cc3F)nc12 17.3 µM

Activity change, negative = inhibition, inactive:
CC(C(=O)O)c1ccc(-c2ccccc2)c(F)c1 (centres undefined) -11.9%, CCCCCCCCCCCC(=O)[O][Sn]([CH2]CCC)([CH2]CCC)[O]C(=O)CCCCCCCCCCC 4.51%, CCN1CCC(n2cc(CNc3cc(Cl)c4ncc(C#N)c(Nc5ccc(F)c(Cl)c5)c4c3)nn2)CC1 1.61%, Cc1ccc(C(=O)c2ccc(CC(=O)O)n2C)cc1 -24.3%, CCCCCCCC/C=C/C(=O)O -2.36%, N[C@H](CSC(c1ccccc1)(c1ccccc1)c1ccccc1)C(=O)O 14.3%, C=CCCCCCCCCC(=O)O -5.82%, O=C1c2ccccc2C(=O)c2c(NCCc3ccc(O)cc3)ccc(NCCc3ccc(O)cc3)c21 -30.1%, Cc1[nH]c(C=C2C(=O)Nc3ccccc32)c(C)c1CCC(=O)O 0.798%, COc1ccnc2c1CCCCC2S(=O)c1nc2ccccc2[nH]1 (centres undefined) -5.51%, CN(C)c1ccc(N=NS(=O)(=O)O)cc1 -21.5% [at 88.3 µM], CC(C(=O)O)c1ccc2c(c1)[nH]c1ccc(Cl)cc12 (centres undefined) -15.7%, Cc1nc(N)sc1-c1ccnc(Nc2ccc(N3CCOCC3)cc2)n1 -13.1%, O=C(O)[C@H](CC(=O)N1C[C@@H]2CCCC[C@H]2C1)Cc1ccccc1 -6.96%, O=C(O)Cc1ccc(-c2ccccc2)cc1 -25.3%, O=C(/C=C/c1ccccc1)NCCO -21.9%, CC(=C(CCOC(=O)C(C)C)SSC(CCOC(=O)C(C)C)=C(C)N(C=O)Cc1cnc(C)nc1N)N(C=O)Cc1cnc(C)nc1N -17%, NC1CCC(Nc2nc(Nc3ccc(C(=O)N4CCCCC4)cc3)c3ncn(-c4cccc(F)c4)c3n2)CC1 (centres undefined) 99.3%, CCCCCNC(=O)N1CCC(CN(Cc2ccc(Cl)cc2)Cc2ccc([N+](=O)[O-])s2)C1 (centres undefined) 17.3%, C[C@@H]1CCN(C(=O)CC#N)C[C@H]1N(C)c1ncnc2[nH]ccc12 5.55%, Cc1c(NC(=O)c2ccc(C(C)(C)C)cc2)cccc1-c1cn(C)c(=O)c(Nc2ccc(C(=O)N3CCOCC3)cc2)n1 -15.3%, Nc1ccc(O)c(C(=O)O)c1 -11.2%, CC(C)OC(=O)CCCC=CC[C@@H]1[C@H](C=C[C@@H](O)COc2cccc(C(F)(F)F)c2)[C@H](O)C[C@@H]1O 16.3%
